Rows were chosen to be rich in hits. Some 1.4% of all compounds tested hit in one or more screens of this group.
F508del corr: F508del CFTR correction, initial screen, CFBE line, single point. CFBE cells, YFP halide quenching; stimulated with forskolin plus potentiator P3; % fluorescence drop versus neutral controls. activity (quench increase), % at 7.58 µM. hit rate 0.36% among 350,000;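 active means mean added fluorescence quench of at least 8% versus neutral control, with both replicates also reaching 8%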;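 further: cells transiently co-express mutant CFTR-F508del with the halide-sensitive YFP; corrector assay measuring rescue of mutant channel to the surface after 24 h compound exposure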
C2C12 statin: suppressors of statin myotoxicity in C2C12 myotubes, primary screen, cell-based, single point, plate reader | C2C12 myotubes + simvastatin, ATP luminescence, 48 h; scaled: DMSO 0, geranylgeraniol control 100 | rescue of ATP level, % at 7.49 µM | hit rate 0.78% among 330,000;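 active means mean ATP rescue above about 67%, or every replicate alone reaching that limit, limit read from the data, passing the limit was not always enough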;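 further: myotubes were challenged with 10 µM simvastatin during compound exposure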
ARNT-TACC3 inh: disruptors of ARNT/TACC3 protein interaction, primary screen, biochemical, AlphaScreen, single concentration; inhibition, % at 9.99 µM; Transforming acidic coiled-coil-containing protein 3 (Homo sapiens), Q9Y6A5; hit rate 0.66% among 390,000; AlphaScreen His-ARNT PAS-B/GST-TACC3 binding, luminescence; TACC3 fragment carries E629A point mutation;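 active means mean inhibition of replicates at least 50% and at least half of replicates each reaching 50%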;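 further: 0% = complete ARNT plus TACC3 wells and 100% = ARNT alone without TACC3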
PglD DTNB: C. jejuni PglD acetyltransferase inhibitors, primary screen, biochemical, DTNB colorimetric, single point. UDP-N-acetylbacillosamine N-acetyltransferase PglD (Campylobacter jejuni). purified PglD enzyme, DTNB colorimetric CoA detection. inhibition, % at 12.5 µM. hit rate 0.098% among 360,000; in the data active means inhibition above about 16%, passing the limit was not always enough
* = called active by the depositor.

O=C(Cn1ncc2c3ccccc3n(Cc3cccc(Cl)c3)c2c1=O)NCC1CCCO1 (configuration not stated) was read as F508del corr 2, C2C12 statin 100*, ARNT-TACC3 inh -8 and PglD DTNB 1.
`Cc1ccc2cc(CN(Cc3ccco3)C(=O)c3ccccc3)c(=O)[nH]c2c1C` gave C2C12 statin 137*, ARNT-TACC3 inh -21 and PglD DTNB -1.
CCOC(=O)[C@H]1[C@H]2COc3ccc(Cl)cc3[C@@H]2N2C(=O)c3ccc(Cl)cc3NC(=O)[C@@]12C was read as F508del corr 0, C2C12 statin -12, ARNT-TACC3 inh 15* and PglD DTNB 3.
For C[C@H]1CN([C@@H](C)CO)C(=O)c2cc(NC(=O)CCC(F)(F)F)ccc2O[C@H]1CN(C)C(=O)Nc1cccc2ccccc12 the results were F508del corr 1, C2C12 statin 9, ARNT-TACC3 inh -1 and PglD DTNB -3.
`O=C(COC(=O)c1ccccc1C(=O)c1ccccc1)Nc1cccc([N+](=O)[O-])c1` gave F508del corr 0, ARNT-TACC3 inh -2 and PglD DTNB 2.
For CN(C)CCCNC(=O)C[C@@H]1C=C[C@@H](NC(=O)Cc2cccnc2)[C@H](CO)O1 the results were F508del corr 3, C2C12 statin -17, ARNT-TACC3 inh 6 and PglD DTNB 0.
Cc1cc(C)nc(SCc2nnc(SCC(=O)Nc3nc(-c4ccccc4)cs3)n2C)n1 was read as C2C12 statin 13, ARNT-TACC3 inh -6 and PglD DTNB -1.
For C[C@H](CO)N1C[C@H](C)[C@H](CN(C)Cc2ccc(Oc3ccccc3)cc2)Oc2c(NS(=O)(=O)c3ccc(Cl)cc3)cccc2C1=O the results were F508del corr -2, C2C12 statin 80*, ARNT-TACC3 inh 2 and PglD DTNB -6.
N#CC1CN(C(c2ccccc2)c2ccccc2)C1 was read as F508del corr -2, C2C12 statin 107* and PglD DTNB 2.
Screening CCCNC(=O)C[C@@H]1CC[C@H]2[C@H](COc3ccc(NC(=O)Nc4c(C)noc4C)cc3C(=O)N2C)O1 returned F508del corr -2, C2C12 statin 24, ARNT-TACC3 inh -14 and PglD DTNB 3.
For O=C(COc1c(Br)cc(Br)c2cccnc12)N1CCCCC1 the results were ARNT-TACC3 inh 11.
Screening O=C(O)c1cc(S(=O)(=O)Nc2cccc3ccccc23)c(Cl)cc1Cl returned F508del corr 1, C2C12 statin 75*, ARNT-TACC3 inh 1 and PglD DTNB -6.
Screening CCCNC(=O)N[C@H]1CC[C@H](CCNS(=O)(=O)c2cccc(F)c2)O[C@H]1CO returned F508del corr 1, C2C12 statin 7, ARNT-TACC3 inh -2 and PglD DTNB 6.
`O=C(CN(c1cccc(Cl)c1)S(=O)(=O)c1ccc(Cl)cc1)NCc1ccccn1` gave F508del corr -1, C2C12 statin 24, ARNT-TACC3 inh 47* and PglD DTNB -3.
Screening CNC[C@H]1Oc2ccc(N)cc2C(=O)N([C@H](C)CO)C[C@@H]1C returned F508del corr 3, C2C12 statin -15, ARNT-TACC3 inh -4 and PglD DTNB -2.
Screening C=CCn1c(Cc2csc(N)n2)nnc1SCC(=O)OCC returned F508del corr -2, C2C12 statin 39 and ARNT-TACC3 inh 46*.
Screening CN(C)C(=O)Nc1ccccc1CC[N+](=O)[O-] returned F508del corr -2, C2C12 statin 9, ARNT-TACC3 inh 8 and PglD DTNB 1.
Cc1cccn2c(=O)c3cc(C#N)c(=N)n(CCN4CCOCC4)c3nc12 was read as C2C12 statin 104*, ARNT-TACC3 inh -4 and PglD DTNB -5.
Screening O=S1(=O)CCN(C(CO)c2ccccc2)CC1 (configuration not stated) returned F508del corr 10* and ARNT-TACC3 inh -4.
For O=C(Nc1ccccc1)N1CCCCN2[C@H](CO)[C@H](c3ccc(C#CC4CC4)cc3)[C@H]2C1 the results were F508del corr -1, ARNT-TACC3 inh 10 and PglD DTNB -7.
`COc1ccc(N2C(=O)CC(C#N)=C2N)cc1` gave F508del corr 1 and ARNT-TACC3 inh -17.
`O=C(Nc1ccc(F)cc1)NC1CCN(Cc2nnnn2Cc2ccco2)CC1` gave C2C12 statin 95*, ARNT-TACC3 inh 5 and PglD DTNB 1.
For CCNC(=O)Cn1cc(C#N)c2ccccc21 the results were C2C12 statin 93*, ARNT-TACC3 inh -4 and PglD DTNB 4.
Screening O=C(O)CCC(=O)Nc1ccc(-c2csc(Nc3cccc4ccccc34)n2)cc1 returned F508del corr -1, C2C12 statin -7, ARNT-TACC3 inh 8.8* and PglD DTNB 4.
`Cc1cc(Cl)cc(C)c1OCCn1ccnc1` gave F508del corr 13*, C2C12 statin -7, ARNT-TACC3 inh 10 and PglD DTNB -2.
O=C(CN1CC(=O)Oc2ccccc21)OCC(=O)c1cccc(Br)c1 was read as C2C12 statin 11, ARNT-TACC3 inh 73* and PglD DTNB -8.
For FC(F)(F)c1nc2nncn2c2c1CCCCC2 the results were C2C12 statin 149*, ARNT-TACC3 inh 6 and PglD DTNB -1.
Screening CCOC(=O)c1cnc(SC)nc1Oc1cccc(NS(=O)(=O)c2ccc(C)cc2)c1 returned C2C12 statin 90*, ARNT-TACC3 inh -6 and PglD DTNB 0.
For Cc1cc(Br)cn2c(Cc3cccc(F)c3)c(-c3ccc(F)cc3)nc12 the results were F508del corr -1.
Screening C[C@@H]1CN([C@H](C)CO)C(=O)c2cc(NC(=O)Cc3cn(C)c4ccccc34)ccc2O[C@H]1CN(C)Cc1ccc(-c2ccccc2)cc1 returned F508del corr 3 and C2C12 statin 68*.
C[C@H](CO)N1C[C@H](C)[C@H](CN(C)C(=O)NC2CCCC2)Oc2cc(C#Cc3ccc(F)cc3)ccc2S1(=O)=O was read as F508del corr 9.7*, C2C12 statin 34, ARNT-TACC3 inh -3 and PglD DTNB 0.
CS(=O)(=O)Nc1ccc(C(=O)Nc2ccccc2C(=O)N2CCCC2)cc1 was read as C2C12 statin 90*, ARNT-TACC3 inh -24 and PglD DTNB 0.
Cc1ccccc1-c1nc(CN2CCC(C(=O)NCc3cccnc3)CC2)c(C)o1 was read as C2C12 statin 99*, ARNT-TACC3 inh 2 and PglD DTNB -5.
Screening COc1ccc(S(=O)(=O)Nc2cc3c4c(oc3c3ccccc23)CCCC4=O)cc1 returned C2C12 statin 77*, ARNT-TACC3 inh -3 and PglD DTNB 4.
Screening Fc1cccc(F)c1/C=N/NC(=S)Nc1cccnc1 returned F508del corr -1 and ARNT-TACC3 inh 3.

Screening data (PubChem)
